Results from PubChem BioAssay (Tox21).
Results filed as inconclusive are left out. The source made the active and inactive calls. Calls come from the whole dose curve; as a rule, active = well fitted curve in the direction sought with a large enough effect in the repeat runs; inconclusive = weak or mixed curves; inactive = no such curve, though single readings can be large; an effect the other way counts as inactive or inconclusive.

What was measured:
[1] = qHTS RealTime-Glo MT Cell Viability Assay in HepG2 cells - 24 hour (AID 1224867); note: nearly all actives have a fitted effect of over 50% in size
In short: (§1)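 Real-time, nonlytic viability: 600 HepG2 cells/well mixed with NanoLuc enzyme plus prosubstrate; 5 h settle, compound (DMSO) added by pintool; luminescence monitored over 40 h at 37 C.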

[2] = qHTS RealTime-Glo MT Cell Viability Assay in HEK293 cells - 32 hour (AID 1224868); note: top concentration of the series differs between compounds; nearly all actives have a fitted effect of over 50% in size
In short: (§2)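 Cells + reagent dispensed (600 cells/well, HEK293) → 5 h at 37 C/5% CO2 → 23 nL compound in DMSO pinned → 40 h at 37 C → luminescence read at 0, 8, 16, 24, 32, 40 h.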

[3] = A CellTox Green Cytotoxicity Assay to monitor cytotoxicity in HEK293 cells - 0 hour (AID 1224869); note: nearly all actives have a fitted effect of over 50% in size
In short: (§3)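 Cytotoxicity was tracked continuously in HEK293 cells by a DNA-binding dye excluded from viable cells. Compounds were transferred in DMSO 5 h after seeding; fluorescence was recorded at intervals up to 40 h.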

[4] = qHTS RealTime-Glo MT Cell Viability Assay in HepG2 cells - 40 hour (AID 1224870); note: nearly all actives have a fitted effect of over 50% in size
In short: (§4)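 Real-time viability: cells seeded at 600 per well together with NanoLuc and cell-permeant prosubstrate, compounds added after 5 h incubation. Luminescence tracked at 0, 8, 16, 24, 32 and 40 h of exposure.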

[5] = A CellTox Green Cytotoxicity Assay to monitor cytotoxicity in HEK293 cells - 40 hour (AID 1224871); note: nearly all actives have a fitted effect of over 45% in size
In short: as §3

[6] = qHTS RealTime-Glo MT Cell Viability Assay in HEK293 cells - 16 hour (AID 1224872)
In short: as §2

[7] = qHTS RealTime-Glo MT Cell Viability Assay in HepG2 cells - 8 hour (AID 1224873); note: nearly all actives have a fitted effect of over 55% in size
In short: as §4

[8] = qHTS RealTime-Glo MT Cell Viability Assay in HEK293 cells - 40 hour (AID 1224874); conditions: RealTime-Glo luminescence, active compounds read low; note: nearly all actives have a fitted effect of over 50% in size
In short: (§5)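 Nonlytic bioluminescent viability monitoring. HEK293 at 600 cells/well with reagent; 5 h settle; compound transfer by pintool; plates held at 37 C and read at set time points.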

[9] = A CellTox Green Cytotoxicity Assay to monitor cytotoxicity in HEK293 cells - 24 hour (AID 1224875); note: series mostly up to about 77 µM; nearly all actives have a fitted effect of over 45% in size
In short: as §3

[10] = A CellTox Green Cytotoxicity Assay to monitor cytotoxicity in HepG2 cells - 16 hour (AID 1224876); note: nearly all actives have a fitted effect of over 45% in size
In short: (§6)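 Real-time, homogeneous cytotoxicity readout: dead-cell DNA staining by CellTox Green in HepG2 monolayers, fluorescence measured at timed intervals up to 40 h of continuous compound exposure.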

[11] = qHTS RealTime-Glo MT Cell Viability Assay in HepG2 cells - 32 hour (AID 1224877); note: nearly all actives have a fitted effect of over 55% in size
In short: as §1

[12] = A CellTox Green Cytotoxicity Assay to monitor cytotoxicity in HepG2 cells - 40 hour (AID 1224879); note: nearly all actives have a fitted effect of over 40% in size
In short: as §6

[13] = qHTS RealTime-Glo MT Cell Viability Assay in HEK293 cells - 0 hour (AID 1224880); note: top concentration of the series differs between compounds; nearly all actives have a fitted effect of over 45% in size
In short: as §5

[14] = A CellTox Green Cytotoxicity Assay to monitor cytotoxicity in HEK293 cells - 32 hour (AID 1224881); note: nearly all actives have a fitted effect of over 40% in size
In short: as §3

[15] = A CellTox Green Cytotoxicity Assay to monitor cytotoxicity in HepG2 cells - 0 hour (AID 1224882); note: nearly all actives have a fitted effect of over 35% in size
In short: as §6

[16] = A CellTox Green Cytotoxicity Assay to monitor cytotoxicity in HepG2 cells - 32 hour (AID 1224883); note: nearly all actives have a fitted effect of over 50% in size
In short: as §6

[17] = A CellTox Green Cytotoxicity Assay to monitor cytotoxicity in HEK293 cells - 8 hour (AID 1224884); note: nearly all actives have a fitted effect of over 35% in size
In short: as §3

[18] = qHTS RealTime-Glo MT Cell Viability Assay in HepG2 cells - 16 hour (AID 1224885); note: nearly all actives have a fitted effect of over 50% in size
In short: as §1

[19] = qHTS RealTime-Glo MT Cell Viability Assay in HEK293 cells - 24 hour (AID 1224886)
In short: as §2

[20] = A CellTox Green Cytotoxicity Assay to monitor cytotoxicity in HepG2 cells - 24 hour (AID 1224878); note: nearly all actives have a fitted effect of over 45% in size
In short: as §6
% is set by controls: 0 for no effect and ±100 for the full control effect.

C/C(Cl)=C/CCl
inactive: outcome [1] | outcome [2] | outcome [3] | outcome [4] | Potency [5] | outcome [6] | outcome [7] | max response [8] 16% | Potency [9] | Potency [10] | outcome [11] | Potency [12] | Potency [13] | Potency [14] | Potency [15] | Potency [16] | Potency [17] | outcome [18] | outcome [19]

CCNC(=O)C(C)OC(=O)Nc1ccccc1 (stereo not drawn)
inactive: outcome [1] | outcome [2] | outcome [3] | outcome [4] | Potency [5] | outcome [6] | outcome [7] | max response [8] -1.79% | Potency [9] | Potency [10] | outcome [11] | Potency [20] | Potency [12] | Potency [13] | Potency [15] | Potency [16] | Potency [17] | outcome [18] | outcome [19]

CC1(C)S[C@@H]2[C@H](NC(=O)Cc3ccccc3)C(=O)N2[C@H]1C(=O)O (tested in a mixture with another compound)
inactive: outcome [1] | outcome [2] | outcome [3] | outcome [4] | Potency [5] | outcome [6] | outcome [7] | max response [8] -2.11% | Potency [9] | Potency [10] | outcome [11] | Potency [20] | Potency [12] | Potency [16] | Potency [17] | outcome [18]

CCCCCC(=O)CC
inactive: outcome [1] | outcome [2] | outcome [3] | outcome [4] | Potency [5] | outcome [6] | outcome [7] | max response [8] 19.7% | Potency [9] | Potency [10] | outcome [11] | Potency [20] | Potency [12] | Potency [13] | Potency [15] | Potency [16] | Potency [17] | outcome [18] | outcome [19]

NNC(=O)CCCCC(=O)NN
inactive: outcome [1] | outcome [2] | outcome [3] | outcome [4] | Potency [5] | outcome [6] | outcome [7] | max response [8] 3.47% | Potency [9] | Potency [10] | outcome [11] | Potency [20] | Potency [12] | Potency [13] | Potency [15] | Potency [16] | Potency [17]

O=C1CC2(CCCC2)CC(=O)N1CCNCC1COc2ccccc2O1 (stereo not drawn)
inactive: outcome [1] | outcome [2] | outcome [3] | outcome [4] | Potency [5] | outcome [6] | outcome [7] | max response [8] -2.45% | Potency [9] | Potency [10] | outcome [11] | Potency [20] | Potency [12] | Potency [15] | Potency [16] | Potency [17] | outcome [19]

CCCCc1ccc(Cl)cc1
inactive: outcome [1] | outcome [2] | outcome [3] | outcome [4] | Potency [5] | outcome [6] | outcome [7] | max response [8] 8.05% | Potency [9] | Potency [10] | outcome [11] | Potency [20] | Potency [12] | Potency [13] | Potency [15] | Potency [16] | Potency [17] | outcome [18] | outcome [19]

Cc1cc2c(cc1CC(=O)c1sccc1S(=O)(=O)Nc1onc(C)c1Cl)OCO2
inactive: outcome [1] | outcome [2] | outcome [3] | outcome [4] | Potency [5] | outcome [6] | outcome [7] | max response [8] 6.15% | Potency [9] | Potency [10] | outcome [11] | Potency [20] | Potency [12] | Potency [14] | Potency [15] | Potency [16] | outcome [19]

COC(=O)c1ccc(C(=O)O)cc1
inactive: outcome [1] | outcome [2] | outcome [3] | outcome [4] | Potency [5] | outcome [6] | outcome [7] | max response [8] 1.5% | Potency [9] | Potency [10] | outcome [11] | Potency [20] | Potency [12] | Potency [14] | Potency [15] | Potency [17] | outcome [18]

C[C@]12C=CC(=O)C=C1[C@@H](F)C[C@@H]1[C@@H]2[C@@H](O)C[C@@]2(C)[C@H]1CC[C@]2(O)C(=O)CO
inactive: outcome [1] | outcome [2] | outcome [3] | outcome [4] | Potency [5] | outcome [6] | outcome [7] | max response [8] -0.454% | Potency [9] | Potency [10] | outcome [11] | Potency [20] | Potency [12] | Potency [14] | Potency [15] | Potency [16] | Potency [17] | outcome [18] | outcome [19]

CC(=O)Nc1ccc(S(=O)(=O)Nc2cc(C)on2)cc1
inactive: outcome [1] | outcome [2] | outcome [3] | outcome [4] | Potency [5] | outcome [6] | outcome [7] | max response [8] 0.358% | Potency [9] | Potency [10] | outcome [11] | Potency [12] | Potency [13] | Potency [14] | Potency [15] | Potency [16] | Potency [17] | outcome [18] | outcome [19]

CC12CCCC=C1C(=O)OC2=O (stereo not drawn)
inactive: outcome [1] | outcome [2] | outcome [3] | outcome [4] | Potency [5] | outcome [6] | outcome [7] | max response [8] 7.32% | Potency [9] | Potency [10] | outcome [11] | Potency [20] | Potency [12] | Potency [13] | Potency [15] | Potency [16] | Potency [17] | outcome [18] | outcome [19]

Cc1ccccc1OCC(=O)O
inactive: outcome [1] | outcome [2] | outcome [3] | outcome [4] | Potency [5] | outcome [6] | outcome [7] | max response [8] 3.48% | Potency [9] | Potency [10] | outcome [11] | Potency [20] | Potency [12] | Potency [14] | Potency [15] | Potency [16] | Potency [17] | outcome [18] | outcome [19]

C=CCN1CCc2nc(N)sc2CC1
inactive: outcome [1] | outcome [2] | outcome [3] | outcome [4] | Potency [5] | outcome [6] | outcome [7] | max response [8] 7.02% | Potency [9] | Potency [10] | outcome [11] | Potency [20] | Potency [12] | Potency [13] | Potency [14] | Potency [16] | outcome [18]
